# Experimental data as given in PubChem BioAssay AID2284378 (EPA ToxCast).
# Records with an inconclusive call do not appear. Activity calls are given as the source filed them. Rule for the calls: active = hit-call score of the fitted dose curve at least 0.9, where 1 is the maximum; inconclusive = response in the unintended direction; inactive = score below 0.9.
# System: frog Retinoid X Receptor beta (RXRb), gene 394278
# Experiment: ATG_frRXRb_EcoTox2: Attagene TRANS-FACTORIAL EcoTox-2 HepG2 Assay for frog Retinoid X Receptor beta (RXRb)
# Experimental: ATG_EcoTox2 is a cell-based, multiplexed assay created by modifying the existing Attagene TRANS-FACTORIAL system to include a panel of nuclear receptors from some or all the following species: human (Homo sapiens), african clawed frog (Xenopus laevis), rainbow trout (Oncorhynchus mykiss), japanese medaka (Oryzias latipes), and zebrafish (Danio rerio). The ECOTOX2-FACTORIAL format uses HepG2, a human liver cell line, with measurements taken at 24 hours after chemical dosing in a 24-well plate. ATG_frRXRb_EcoTox2 is one of 29 assay components calculated in the ATG_EcoTox2 assay. It is designed to make measurements of mRNA induction, a form of inducible reporter, as detected with fluorescence intensity signals by Reverse transcription polymerase chain reaction (RT-PCR) and Capillary electrophoresis technology.The assay endpoint ATG_frRXRb_EcoTox2 was analyzed in the positive analysis fitting direction relative to DMSO as the negative control and baseline of activity. Using a type of inducible reporter, measures of mRNA for gain-of-signal activity can be used to understand the reporter gene at the transcription factor-level as they relate to the gene RXRb. Furthermore, this assay endpoint can be referred to as a primary readout, because this assay has produced multiple assay endpoints where this one serves a reporter gene function. To generalize the intended target to other relatable targets, this assay endpoint is annotated to the nuclear receptor intended target family, where the subfamily is non-steroidal.
# Human liver HepG2 cells are transiently transfected with multiple reporter transcription units (MRTUs) in 6-well plates using FuGene 6 reagent (Roche; 3 ml FuGene/1 mg DNA). The MRTU constructs are regulated by a cis-regulating element (promoter). Each RTU expresses a GAL4-UAS that regulates the transcription of a nearby target reporter gene sequence. A major difference between the CIS and TRANS system is that in CIS activities of endogenous TFs are measured, whereas the TRANS assay evaluates changes in activities of exogenous, chimeric NR-Gal4 proteins. […] At the end of 24 hour incubation, total RNA was isolated using TriZol reagent (Invitrogen). The isolated RNA is then reverse-transcribed using oligo(dT) primer and Mo-MLV reverse transcriptase (Invitrogen) with DNAse I (Ambion) treatment for 30 min. The one-tenth of the produced cDNA was amplified by PCR using Taq DNA polymerase (Invitrogen) and two reporter sequence-specific primers. The PCR products were fluorescently labeled by primer extension with 6-arboxyfluorescein (6-FAM) 5'-labeled reporter sequence-specific primer (2 min at 95 C, 20 s at 68 C and 10 min at 72 C) and these products were digested with 5U of HpaI (New England Biolabs) for 2h at 37 C. The fragments were purified using Qiaquick PCR columns (Qiagen), analyzed on an ABI 3130xL genetic analyzer (Applied Biosystems) with peak positions identified by using a set of X-rhodamine (ROX)-labeled MapMarker1000 molecular weight standards (BioVentures). The raw capillary electrophoresis data was processed using Attagraph software (Attagene).
Structure (SMILES),outcome,AC50
Cc1ccc(C)c(OCCCC(C)(C)C(=O)O)c1,inactive,
C[C@@H]1C[C@H]2[C@@H]3CCC4=CC(=O)C=C[C@]4(C)[C@@]3(F)[C@@H](O)C[C@]2(C)[C@@]1(O)C(=O)COP(=O)(O)O,inactive,
C=C(c1ccc(C(=O)O)cc1)c1cc2c(cc1C)C(C)(C)CCC2(C)C,,0.00172 µM (active)
C[C@]12C=CC(=O)C=C1CC[C@@H]1[C@@H]2C(=O)C[C@@]2(C)[C@H]1CC[C@]2(O)C(=O)CO,inactive,
CC(C)(Oc1ccc(Cl)cc1)C(=O)O,inactive,
CC(c1cc2ccccc2s1)N(O)C(N)=O (centres undefined),inactive,
CC(C)OC(=O)C(C)(C)Oc1ccc(C(=O)c2ccc(Cl)cc2)cc1,inactive,
Cc1cccc(Nc2cc(Cl)nc(SCC(=O)O)n2)c1C,,23.8 µM (active)
CN(CCOc1ccc(CC2SC(=O)NC2=O)cc1)c1ccccn1 (centres undefined),inactive,
